# This is part of a sample that, as a whole, favours compounds with a hit. Of some 79,000 tested, about 15% had one in any assay. Values without a mark were called inactive. The source made the active and inactive calls. No stated cut-off is given here; in the data, active means growth inhibition above about 70%; inactive means the rest.
# How the values were obtained:
# [1] = NCI Yeast Anticancer Drug Screen. Data for the rad52 strain (AID 147);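 further: 0% = growth of vehicle-treated control cultures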; settings: S. cerevisiae rad52 mutant growth inhibition, hits give high values
# Outline: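 DNA repair-defective yeast; compound exposure; growth scored against vehicle controls.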
# [2] = NCI Yeast Anticancer Drug Screen. Data for the wt1 strain (AID 149);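 further: 0% = growth of vehicle-treated wt1 cultures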; settings: S. cerevisiae wt1 strain (SPY 50644) growth inhibition, hits give high values
# Outline: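 wt1 yeast, compound-treated; % growth inhibition vs vehicle control.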
# [3] = NCI Yeast Anticancer Drug Screen. Data for the rad50EPP+ strain (AID 151);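 further: 0% = growth of vehicle-treated control cultures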; settings: S. cerevisiae rad50 mutant strain, hits give high values
# Outline: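 rad50EPP+ yeast treated with test compounds. Readout: growth vs vehicle control.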
# [4] = NCI Yeast Anticancer Drug Screen. Data for the mgt1 strain (AID 153); settings: S. cerevisiae mgt1 mutant growth inhibition, hits give high values
# Outline: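 Growth inhibition relative to vehicle controls was scored for the mgt1 yeast strain after compound exposure.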
# [5] = NCI Yeast Anticancer Drug Screen. Data for the rad50 strain (AID 155);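 further: 0% = growth of vehicle-only cultures of the same strain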; settings: S. cerevisiae rad50 strain growth inhibition, hits give high values
# Outline: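 Genetically altered yeast (DNA repair pathway); compound treatment; growth inhibition vs vehicle ctrl.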
# [6] = NCI Yeast Anticancer Drug Screen. Data for the mec2-1 strain (AID 157); settings: S. cerevisiae mec2-1 strain, hits give high values
# Outline: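 Growth inhibition is read against vehicle-treated controls after compound exposure of the mec2-1 yeast strain, which is defective in DNA damage repair or cell cycle control.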
# [7] = NCI Yeast Anticancer Drug Screen. Data for the rad14 strain (AID 159);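 further: 0% = growth of vehicle-treated control cultures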; settings: S. cerevisiae rad14 strain growth inhibition, hits give high values
# Outline: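 Test compounds were applied to a repair-deficient yeast strain. Its growth was then compared with that of cultures given vehicle alone, and inhibition was expressed relative to those controls.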
# [8] = NCI Yeast Anticancer Drug Screen. Data for the sgs1 mgt1 strain (AID 161);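 further: 0% = growth of cultures given vehicle only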; settings: S. cerevisiae sgs1 mgt1 strain, hits give high values
# Outline: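 Growth of a repair-deficient yeast mutant was monitored after compound treatment and expressed as inhibition relative to vehicle-treated cultures.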
# [9] = NCI Yeast Anticancer Drug Screen. Data for the CLN2oe strain (AID 163);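 further: 0% = growth of vehicle-only control cultures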; settings: S. cerevisiae CLN2oe strain, hits give high values
# Outline: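 Compound-treated yeast; growth vs vehicle ctrl = % inhibition. Genetically altered strain (cell-cycle control).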
# [10] = NCI Yeast Anticancer Drug Screen. Data for the cln2 rad14 strain (AID 165);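 further: 0% = growth equal to vehicle treated cultures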; settings: S. cerevisiae cln2 rad14 strain, hits give high values
# Outline: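 Growth inhibition, relative to vehicle-treated controls, is the read-out. The test organism is a yeast strain with defined genetic alterations, cln2 rad14.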
# [11] = NCI Yeast Anticancer Drug Screen. Data for the bub3 strain (AID 167); settings: S. cerevisiae bub3 mutant strain, hits give high values
# Outline: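 Yeast carrying a defined mutation is treated with each compound, and growth is compared with that of vehicle-exposed cells to give inhibition.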
# [12] = NCI Yeast Anticancer Drug Screen. Data for the wt2 strain (AID 169);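 further: 0% = growth of vehicle-treated yeast cultures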; settings: S. cerevisiae wt2 strain growth inhibition, hits give high values
# Outline: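 Compound exposure of yeast; growth compared with vehicle controls; inhibition reported.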
# [13] = NCI Yeast Anticancer Drug Screen. Data for the mlh1 strain (AID 171);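 further: 0% = growth of vehicle-treated control cultures of the same strain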; settings: S. cerevisiae mlh1 strain growth inhibition, hits give high values
# Outline: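 Compounds are applied to a genetically altered yeast strain, and its growth is compared with that of vehicle-treated cultures to give percent inhibition.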
# [14] = NCI Yeast Anticancer Drug Screen. Data for the sgs1 strain (AID 173);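 further: 0% = growth of vehicle-only control cultures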; settings: S. cerevisiae sgs1 mutant, hits give high values
# Outline: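 Compounds applied to genetically altered yeast; growth compared with vehicle-treated cultures to give % inhibition.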
# [15] = NCI Yeast Anticancer Drug Screen. Data for the mlh1 rad18 strain (AID 175); settings: S. cerevisiae mlh1 rad18 strain growth inhibition, hits give high values
# Outline: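 Cells of a genetically altered yeast strain, deficient in DNA damage repair, were treated with compound. Their growth was then compared with that of vehicle-treated cultures to give inhibition.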
# [16] = NCI Yeast Anticancer Drug Screen. Data for the rad18 strain (AID 177); settings: S. cerevisiae rad18 mutant growth inhibition, hits give high values
# Outline: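 Compounds are applied to a repair-deficient yeast strain, and growth is compared with that of vehicle-treated cultures to give percent inhibition.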
# [17] = at 5.0 µM (retest, dose inferred, filed as 0.5)
# [18] = at 50.0 µM (retest, dose inferred, filed as 5.0)
compound,measurement,setting,value
Nc1nc(Cl)c(Cl)c(Cl)n1,growth inhibition,[1]; at 1.2 µM,1%
same,growth inhibition,[1]; at 3.7 µM,8%
same,growth inhibition,[1]; at 11.0 µM,32%
same,growth inhibition,[1]; at 33.0 µM,88% (active)
same,growth inhibition,[1]; at 100.0 µM,99% (active)
same,growth inhibition,[2]; at 1.2 µM,-2%
same,growth inhibition,[2]; at 3.7 µM,1%
same,growth inhibition,[2]; at 11.0 µM,14%
same,growth inhibition,[2]; at 33.0 µM,57%
same,growth inhibition,[2]; at 100.0 µM,99% (active)
same,growth inhibition,[3]; at 1.2 µM,0%
same,growth inhibition,[3]; at 3.7 µM,34%
same,growth inhibition,[3]; at 11.0 µM,89% (active)
same,growth inhibition,[3]; at 33.0 µM,93% (active)
same,growth inhibition,[3]; at 100.0 µM,99% (active)
same,growth inhibition,[4]; at 1.2 µM,1%
same,growth inhibition,[4]; at 3.7 µM,5%
same,growth inhibition,[4]; at 11.0 µM,20%
same,growth inhibition,[4]; at 33.0 µM,90% (active)
same,growth inhibition,[4]; at 100.0 µM,99% (active)
same,growth inhibition,[5]; at 1.2 µM,2%
same,growth inhibition,[5]; at 3.7 µM,3%
same,growth inhibition,[5]; [17],44%
same,growth inhibition,[5]; at 11.0 µM,17%
same,growth inhibition,[5]; at 33.0 µM,51%
same,growth inhibition,[5]; [18],100% (active)
same,growth inhibition,[5]; at 50.0 µM,47.3%
same,growth inhibition,[5]; at 100.0 µM,99% (active)
same,growth inhibition,[6]; at 1.2 µM,2%
same,growth inhibition,[6]; at 3.7 µM,14%
same,growth inhibition,[6]; [17],28%
same,growth inhibition,[6]; at 11.0 µM,42%
same,growth inhibition,[6]; at 33.0 µM,99% (active)
same,growth inhibition,[6]; [18],99% (active)
same,growth inhibition,[6]; at 50.0 µM,72.4% (active)
same,growth inhibition,[6]; at 100.0 µM,99% (active)
same,growth inhibition,[7]; at 1.2 µM,3%
same,growth inhibition,[7]; at 3.7 µM,8%
same,growth inhibition,[7]; at 11.0 µM,30%
same,growth inhibition,[7]; at 33.0 µM,99% (active)
same,growth inhibition,[7]; at 100.0 µM,99% (active)
same,growth inhibition,[8]; [17],59%
same,growth inhibition,[8]; [18],99% (active)
same,growth inhibition,[8]; at 50.0 µM,32.3%
same,growth inhibition,[9]; at 1.2 µM,-1%
same,growth inhibition,[9]; at 3.7 µM,0%
same,growth inhibition,[9]; at 11.0 µM,14%
same,growth inhibition,[9]; at 33.0 µM,30%
same,growth inhibition,[9]; at 100.0 µM,99% (active)
same,growth inhibition,[10]; [17],7%
same,growth inhibition,[10]; [18],99% (active)
same,growth inhibition,[10]; at 50.0 µM,13.8%
same,growth inhibition,[11]; at 1.2 µM,-4%
same,growth inhibition,[11]; at 3.7 µM,1%
same,growth inhibition,[11]; [17],27%
same,growth inhibition,[11]; at 11.0 µM,18%
same,growth inhibition,[11]; at 33.0 µM,92% (active)
same,growth inhibition,[11]; [18],99% (active)
same,growth inhibition,[11]; at 50.0 µM,-8.05%
same,growth inhibition,[11]; at 100.0 µM,99% (active)
same,growth inhibition,[12]; at 1.2 µM,0%
same,growth inhibition,[12]; at 3.7 µM,4%
same,growth inhibition,[12]; at 11.0 µM,17%
same,growth inhibition,[12]; at 33.0 µM,80% (active)
same,growth inhibition,[12]; at 100.0 µM,99% (active)
same,growth inhibition,[13]; at 1.2 µM,-2%
same,growth inhibition,[13]; at 3.7 µM,3%
same,growth inhibition,[13]; at 11.0 µM,18%
same,growth inhibition,[13]; at 33.0 µM,93% (active)
same,growth inhibition,[13]; at 100.0 µM,99% (active)
same,growth inhibition,[14]; at 1.2 µM,1%
same,growth inhibition,[14]; at 3.7 µM,14%
same,growth inhibition,[14]; at 11.0 µM,45%
same,growth inhibition,[14]; at 33.0 µM,99% (active)
same,growth inhibition,[14]; at 100.0 µM,99% (active)
same,growth inhibition,[15]; [17],80% (active)
same,growth inhibition,[15]; [18],99% (active)
same,growth inhibition,[15]; at 50.0 µM,30.4%
same,growth inhibition,[16]; at 1.2 µM,1%
same,growth inhibition,[16]; at 3.7 µM,5%
same,growth inhibition,[16]; at 11.0 µM,19%
same,growth inhibition,[16]; at 33.0 µM,77% (active)
same,growth inhibition,[16]; at 100.0 µM,99% (active)
CC(Br)C(=O)c1ccc2cc(Br)c3ccccc3c2c1 (stereo not drawn),growth inhibition,[1]; at 1.2 µM,-2%
same,growth inhibition,[1]; at 3.7 µM,-2%
same,growth inhibition,[1]; at 11.0 µM,-2%
same,growth inhibition,[1]; at 33.0 µM,4%
same,growth inhibition,[1]; at 100.0 µM,2%
same,growth inhibition,[2]; at 1.2 µM,0%
same,growth inhibition,[2]; at 3.7 µM,0%
same,growth inhibition,[2]; at 11.0 µM,1%
same,growth inhibition,[2]; at 33.0 µM,-5%
same,growth inhibition,[2]; at 100.0 µM,-3%
same,growth inhibition,[3]; at 1.2 µM,2%
same,growth inhibition,[3]; at 3.7 µM,14%
same,growth inhibition,[3]; at 11.0 µM,24%
same,growth inhibition,[3]; at 33.0 µM,35%
same,growth inhibition,[3]; at 100.0 µM,39%
same,growth inhibition,[4]; at 1.2 µM,-1%
same,growth inhibition,[4]; at 3.7 µM,-1%
same,growth inhibition,[4]; at 11.0 µM,-1%
same,growth inhibition,[4]; at 33.0 µM,2%
same,growth inhibition,[4]; at 100.0 µM,5%
same,growth inhibition,[5]; at 1.2 µM,1%
same,growth inhibition,[5]; at 3.7 µM,-2%
same,growth inhibition,[5]; [17],-3%
same,growth inhibition,[5]; at 11.0 µM,10%
same,growth inhibition,[5]; at 33.0 µM,0%
same,growth inhibition,[5]; [18],41%
same,growth inhibition,[5]; at 50.0 µM,63.7%
same,growth inhibition,[5]; at 100.0 µM,0%
same,growth inhibition,[6]; at 1.2 µM,2%
same,growth inhibition,[6]; at 3.7 µM,4%
